Screens: PubChem BioAssay, National Center for Advancing Translational Sciences (NCATS)
Compounds with a hit are over-represented: about 18% of the library has one in this group of screens.
Six1-Eya2 blk: blocks human Six1 binding to Eya2; Q15475+O00167; activity change, % (test concentration not listed); AlphaScreen GST-Six1/His-Eya2 binding, biochemical; stronger effect = lower value; AID 651725; 360,000 compounds, 0.56% hits; in the data active = activity change below about -65%; inconclusive = mostly about -30% to -63%
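Homogeneous AlphaScreen proximity assay pairing GST-Six1 with His-tagged Eya2 (added as 5X mix: 250 nM and 500 nM) in 50 mM Tris pH 8.0, 300 mM NaCl, 1 mM TCEP. Glutathione donor and nickel acceptor beads; 1 h, 37 °C, dark.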
TDP1 cell CPT: growth inhibition of DT40 Tdp1-/-;hTDP1 cells with camptothecin (screen for TDP1 inhibitors); chicken DT40 Tdp1-/-;hTDP1 cells + 20 nM CPT, ATP luminescence, 48 h; Potency, µM (doses to about 46.2 µM), for inactives: at the highest dose activity change, negative = growth inhibition, hits mostly inhibitors; 420,000 compounds, 12% hits; AID 686979; also: potency is read from the fitted curve at half-maximal effect; nearly all actives have a fitted effect of over 55% in size
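Chicken DT40 Tdp1-/- cells stably complemented with human TDP1 were seeded at 400 cells/well in medium containing 20 nM camptothecin, exposed to pin-transferred compounds, and grown at 37 °C for at least 48 hr. Viability was read as ATP luminescence.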
TDP1 cell noCPT: qHTS for Inhibitors of human tyrosyl-DNA phosphodiesterase 1 (TDP1): qHTS in cells in absence of CPT; DT40 Tdp1-/- hTDP1 cells, no CPT, ATP luminescence, 48 h; 420,000 compounds, 15% hits; AID 686978, 2013; Potency, µM (series often up to 46.2 µM), without a hit: at the top dose activity change, negative = growth inhibition, actives largely listed as inhibitors; also: potency is read from the fitted curve at half-maximal effect; nearly all actives have a fitted effect of over 55% in size
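Cells were dispensed at 400 per well, compounds added by pin tool, plates incubated ≥48 hr at 37 °C, then CellTiter-Glo added for 30 min at room temperature before luminescence reading. Line: DT40 Tdp1-/- complemented with hTDP1; camptothecin omitted.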
IL1B secr inh: inflammasome signaling inhibition, IL-1 beta readout; activity change, % at 57.5 µM; AID 743279; 360,000 compounds, 4.7% hits; THP-1 LPS/ATP IL-1B secretion, AlphaLISA, 16 h; stronger effect = lower value; in the data active = activity change below about -50%; inconclusive = mostly about -30% to -49%
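THP-1 cells pretreated 1 hr with compounds (up to 57.5 uM final), then stimulated with LPS (250 ng/mL final) plus ATP (1.25 mM final); secreted IL-1B measured by AlphaLISA after 16 hr, decreased signal indicating inhibition.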
TDP1 inh: blocks human tyrosyl-DNA phosphodiesterase 1. Q9NUW8. recombinant TDP1, AlphaScreen DNA substrate cleavage. Potency, µM (top dose mostly 130 µM), for the others: at the top dose activity change, negative = inhibition, hits mostly inhibitors. 350,000 compounds, 0.28% hits. AID 485290; also: potency is read from the fitted curve at half-maximal effect; nearly all actives have a fitted effect of over 40% in size
Target sequence (Q9NUW8 whole entry, looked up): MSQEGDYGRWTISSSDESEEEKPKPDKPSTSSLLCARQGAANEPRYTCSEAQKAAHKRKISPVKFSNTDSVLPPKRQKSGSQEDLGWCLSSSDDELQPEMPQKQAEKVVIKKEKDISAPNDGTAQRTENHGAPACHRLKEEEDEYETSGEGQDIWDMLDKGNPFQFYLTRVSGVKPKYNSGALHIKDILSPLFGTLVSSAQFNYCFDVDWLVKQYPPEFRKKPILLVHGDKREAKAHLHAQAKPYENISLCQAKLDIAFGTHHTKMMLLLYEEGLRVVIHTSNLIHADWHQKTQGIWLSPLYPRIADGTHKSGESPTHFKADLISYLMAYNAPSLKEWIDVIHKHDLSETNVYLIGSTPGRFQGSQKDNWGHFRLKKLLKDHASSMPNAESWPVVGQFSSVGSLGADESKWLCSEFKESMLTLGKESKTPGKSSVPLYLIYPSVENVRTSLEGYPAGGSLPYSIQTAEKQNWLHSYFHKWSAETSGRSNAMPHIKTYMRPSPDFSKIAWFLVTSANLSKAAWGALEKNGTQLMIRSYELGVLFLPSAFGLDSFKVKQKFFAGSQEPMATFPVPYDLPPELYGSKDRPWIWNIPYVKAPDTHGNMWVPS
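Compounds were preincubated with Tdp1 (1 nM final) for 15 min at room temperature before substrate (15 nM final) started a 5 min reaction; beads (10 ug/ml final) were then added for 10 min before AlphaScreen detection.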
CtBP-E1A blk: blocks the CtBP interaction with E1A | AlphaScreen GST-E1A/His-CtBP binding, 1536-well; stronger effect = lower value | activity change, % (test concentration not listed) | 340,000 compounds, 0.49% hits | AID 651724; in the data active = activity change below about -65%; inconclusive = mostly about -30% to -63%
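GST-E1A and His-tagged CtBP (125 nM each as 5X stock) were preincubated with pin-transferred compound for 2 h at 37 °C in the dark, then glutathione donor and nickel acceptor beads were added for 1 h before AlphaScreen reading.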
* hit, by the source's call; ? = inconclusive; . = not tested or not shown; [ ] = another dose, or the depositor's remark. Unless noted, calls follow the shape of the dose curve; as a rule, active = well fitted curve in the direction sought with a large enough effect; inconclusive = small, poorly fitted or top-dose-only effect, or another doubt; inactive = no such curve, though single readings can be large; an effect the other way counts as inactive or inconclusive. % is scaled to controls: 0 for no effect and ±100 for the full control effect.

SMILES	Six1-Eya2 blk	TDP1 cell CPT	TDP1 cell noCPT	IL1B secr inh	TDP1 inh	CtBP-E1A blk
Oc1cc(Cl)ccc1Cl	.	.	.	.	16.1%	.
CCCCNCC(O)c1ccc(O)cc1 (centres undefined)	.	18.3%	-2.7%	.	2.1%	.
CC(C)[C@@]1(NC(=O)[C@@H]2C[C@@H]3c4cccc5[nH]cc(c45)C[C@H]3N(C)C2)O[C@@]2(O)C3CCCN3C(=O)[C@H](Cc3ccccc3)N2C1=O (some centres undefined)	.	.	.	.	19.9%[56.1 µM]	.
C[N+]1(C)CCc2cc3c(cc2C1C1OC(=O)c2c1ccc1c2OCO1)OCO3 (centres undefined)	.	.	.	.	5.2%[56.1 µM]	.
O=c1[nH]c(=O)n(Cc2ccco2)c(O)c1C=NCCN1CCNCC1	-9.6	-0.1%	3.4%	33.9	0.0%	3.7
O=C(NCCSc1c(-c2ccc(F)cc2)[nH]c2ccccc12)c1ccc(S(=O)(=O)N2CCOCC2)cc1	.	5.17µM*	4.11µM*	.	5.9%	.
NC(Cc1ccc(F)cc1)c1csc(Nc2cnccn2)n1 (centres undefined)	-74.4*	?	?	?	.	-83.2*
Oc1c(Cl)c(Cl)c(Cl)c(Cl)c1Cl	-2.1	?	20.6µM*	-11.3	2.7%	-10.1
CC(=O)OC1CC[C@@]2(C)C3CC(=O)[C@]4(C)C(C(C)=O)=CCC4C3CC[C@H]2C1 (some centres undefined)	.	-4.3%	?	.	5.4%	.
c1ccc2c(N3CCNCC3)nsc2c1	-1.5	10.3µM*	13µM*	-53.9*	6.0%	-3.4
CCC1(OC(=O)CN)C(=O)OCc2c1cc1n(c2=O)Cc2cc3ccccc3nc2-1 (centres undefined)	-2.4	0.164µM*	0.0651µM*	-98.4*	0.0%	-1.6
Cc1c(NC(NC(=O)CF)C(Cl)(Cl)Cl)c(=O)n(-c2ccccc2)n1C (centres undefined)	0.6	5.7%	-12.9%	0.2	2.6%	15.9
CN1C[C@H](CO)C=C2c3cccc4[nH]cc(c34)C[C@H]21	5.1	3.66µM*	?	-10.6	-6.4%	6.8
O=[N+]([O-])c1ccc2c(c1)Cc1cc(O)ccc1-2	-3.5	?	?	-4.6	.	-4.1
C[N+]1(C)C2CC(OC(=O)C(CO)c3ccccc3)CC1C1OC12 (centres undefined)	6.4	-22.2%	3.3%	-20.1	-6.3%[56.1 µM]	-12.7
NC(Cc1ccccc1)c1nc2ccccc2[nH]1 (centres undefined)	-14.4	-2.1%	-18.2%	-1.1	.	-5.8
O=C(c1ccc2c(=O)n(Cc3ccc4c(c3)OCO4)c(=S)[nH]c2c1)N1CCC2(CC1)OCCO2	-1.8	23.1µM*	?	8.2	7.1%	-9.7
Cn1cc(C(=O)OCC(=O)NC2CCCC2)c2ccccc21	-2.3	-13.2%	-22.0%	-8.0	1.6%	-0.7
CC1CCC(C)(NS(=O)(=O)OCC(Cl)(Cl)Cl)CC1 (centres undefined)	14.5	?	?	0.0	.	13.5
COC(=O)C1=CN(c2ccc(C(C)(C)C)cc2)C(N)=C(C#N)C1c1cccc([N+](=O)[O-])c1 (centres undefined)	-15.6	?	23.1µM*	-16.5	.	0.9
CC(=NCc1ccc2c(c1)OCO2)c1c(O)n(C)c(=O)n(C)c1=O	-17.2	?	?	10.5	2.3%	-24.3
Cc1cccc(-n2c(-c3ccco3)nc3ccccc3c2=O)c1C	3.9	8.2µM*	16.4µM*	-6.9	-2.6%	3.5
CN(C)c1ccc(/C=C2/C(=O)NC(=O)N(Cc3ccco3)C2=O)cc1	-1.1	-17.2%	-16.8%	-10.9	28.2µM*	-5.5
CC(C)(C)NCC(O)c1ccccc1Cl (centres undefined)	.	-3.1%	-4.3%	.	9.1%[56.1 µM]	.
CNC1(c2ccccc2Cl)CCCCC1=O (centres undefined)	1.9	12.6%	-11.3%	9.9	4.3%	-0.8
COc1cccc(Nc2nc(C(N)Cc3ccc(F)cc3)cs2)n1 (centres undefined)	-10.7	18.4µM*	8.2µM*	-64.4*	.	-24.7
